# Among all 52,000 compounds or so, about 4,300 (8.3%) were called active. Only a selection was taken, and actives are over-represented in it overall. A number with no mark means an inactive call. Rule as the data show it: active = survival mostly below about 52% (no sharp cut-off); inactive = mostly above about 56%.
# Tested on: DeltatarO mutant
# Assay: S. aureus survival, RN4220 and DeltatarO strains – OD600, teichoic acid synthesis inhibitors, primary screen (AID 463173)
# Conditions: S. aureus RN4220 wild type/DeltatarO growth, OD600, 18 h, stronger effect = lower value, screened at 18.75 µg/mL (by protocol)
row,SMILES,survival
1,COc1ccc(NC(=O)c2sc3nc[nH]c(=O)c3c2C)cc1,75%
2,CCN(CC)C(=O)CSc1nc2ccccc2c(=O)n1Cc1ccco1,77%
3,COc1ccc(CNC(=O)c2cc3cc(OC)ccc3oc2=O)cc1,51%
4,CCCCCSc1nnc2c(n1)OC(CC)Nc1ccc(Br)cc1-2 (configuration not stated),63%
5,Cc1cc(F)ccc1NC(=O)CCS(=O)(=O)c1cccc2nsnc12,59%
6,Cc1ccc(-c2nnn3c2nc(NCCc2ccccc2)c2ccccc23)cc1,112%
7,CCSc1nc2ccccc2c(OCc2ccc(Cl)cc2)c1C(=O)OC,98%
8,O=C(Cn1c(-c2cccs2)cc2ccccc21)NCCCN1CCN(c2ccccc2F)CC1,69%
9,COc1ccc(C(=O)Nc2ccc(N3CCN(c4ccccc4)CC3)c(C(=O)O)c2)cc1,94%
10,CCCN(C(=O)CCc1nc(-c2ccccc2F)no1)c1ccc(CC)cc1,-7% (active)
11,Cc1ccc(-c2onc(C)c2C)cc1S(=O)(=O)NC1CCCCC1,77%
12,CN(C)c1ccc(/C=C(/NC(=O)c2ccccc2)C(N)=O)cc1,86%
13,CC(C)c1cnc2c(c1SCC(=O)NCc1ccccc1)c(=O)n(C)c(=O)n2C,77%
14,CCCCC(=O)Oc1ccc2oc(-c3ccc(OC)cc3)cc(=O)c2c1,30% (active)
15,COC(=O)C1=C(N)OC2=C(C(=O)CCC2)C1c1ccc(OC)cc1 (configuration not stated),102%
16,CCOC(=O)c1c(C)sc(-c2c(-c3ccc4c(c3)OCCO4)[nH]c3c2c(=O)n(C)c(=O)n3C)c1O,128%
17,CCOc1cc(-c2ccc(OC(=O)c3ccccc3)c(OC)c2)cc(=O)c2c(C)oc(C)c12,89%
18,COc1ccc(Cl)cc1NC(=O)CSc1nc2c([nH]c3ccccc32)c(=O)n1-c1ccccc1,81%
19,CCn1c(SCC(N)=O)nc2ccccc21,79%
20,CCc1nc2ccc(C(=O)NCc3ccc(N(C)C)cc3)cc2nc1CC,99%
21,O=C(CSc1n[nH]c(-c2ccccc2)n1)N1CCN(c2ccc(F)cc2)CC1,65%
22,Cc1ccc(C(=O)Nc2c(-c3ccccc3)nc3ccccn23)cc1C,34% (active)
23,CCOC(=O)c1ccccc1NC(=O)c1cc2ccc3cccnc3c2[nH]1,117%
24,CCC1=Nc2cc(C(=O)NC3CCCC3)ccc2Sc2ccc(Br)cc21,44% (active)
25,COc1ccc(OCCCCn2c(C3CC(=O)N(c4cccc(Cl)c4)C3)nc3ccccc32)cc1 (configuration not stated),86%

row,SMILES,survival
1,O=C(NCc1ccc(F)cc1)c1ccc2c(c1)N(Cc1c(F)cccc1Cl)C(=O)CS2,40% (active)
2,Fc1ccc(CNc2nc(-c3ccc(Cl)cc3)cc(C(F)(F)F)n2)cc1,12% (active)
3,CCn1c2c(c(=O)n3ncc(C(=O)Nc4ccc(C(=O)OC)cc4)c13)CN(Cc1ccc(OC)cc1)CC2,81%
4,CCN(CC)S(=O)(=O)c1ccc2c(c1)N(CC(=O)Nc1c(C)cccc1C)C(=O)C1CCCN21 (configuration not stated),89%
5,COc1ccc(Cl)cc1NC(=O)c1ccc2c(c1)CCN2S(C)(=O)=O,81%
6,Clc1ccc(-c2noc3ncnc(NCCc4ccccc4)c23)cc1,78%
7,CCOc1ccc(NC(=O)Cc2coc3ccc(C)cc23)cc1,106%
8,COC(=O)c1ccc(-n2nnc(-c3nc(-c4ccc5c(c4)OCO5)no3)c2C)cc1,82%
9,Cc1ccc(C)c(CSc2nc3ccncc3n2Cc2nc(-c3ccccc3Cl)oc2C)c1,71%
10,Cc1cccc(N2CCN(CC(=O)NCc3cccs3)CC2)c1C,101%
11,CCC1SC(NC(=O)COc2ccc(OC)cc2)=NC1=O (configuration not stated),104%
12,OCC#CCSc1nc2ccccc2s1,71%
13,Cc1ccccc1Nc1c(-c2ccsc2)nc2c(C)cccn12,8% (active)
14,Cc1nc(SCC(=O)Nc2ccc(Br)cc2)[nH]c(=O)c1Cc1ccccc1,59%
15,Cc1cc(C)c2oc(-c3cccc(NC(=O)c4cccc(F)c4)c3C)nc2c1,72%
16,CCOc1cc(OCC)cc(C(=O)Nc2cccc(-c3nc4ccccc4[nH]3)c2)c1,36% (active)
17,CCc1ccc(CNCc2c(C(=O)O)n(Cc3cccc(F)c3)c3cc(OC)ccc23)cc1,79%
18,CC(C)c1ccc(C2Sc3ccccc3NC3=C2C(=O)c2ccccc23)cc1 (configuration not stated),85%
19,Cc1ccc(C)c(N2CCN(CCCNC(=O)Cn3ncc4c([nH]c5ccccc54)c3=O)CC2)c1,94%
20,COc1ccc2oc(-c3cccc(NC(=O)c4sc5c([N+](=O)[O-])cccc5c4Cl)c3)nc2c1,77%
21,Cc1ccc(-n2ncc3c(Nc4ccc5c(c4)OCCO5)ncnc32)cc1Cl,117%
22,COc1ccc(CCn2nnnc2CN2CCN(Cc3ccccc3)CC2)cc1OC,82%
23,COC(=O)c1ccc(NC(=O)c2cccc3c2C(=O)N(C2CCCCC2)C3)cc1,80%
24,COc1ccc(C(=O)Nc2nc3nc(C)c(Cl)c(=O)n3[nH]2)cc1,100%
25,Cc1ccc(CNCc2c(C(=O)O)n(Cc3ccc(C)cc3)c3cc(C)ccc23)cc1,2% (active)

row,SMILES,survival
1,CN(C)S(=O)(=O)c1ccc(C(=O)NCCSc2c(-c3ccccc3)[nH]c3ccccc23)cc1,68%
2,CCC(C)NC(=O)C1CCCN(S(=O)(=O)c2ccc(C)c(Cl)c2)C1 (configuration not stated),94%
3,CCSc1nc(-c2ccccc2OC)nc2c1Cc1c(CO)cnc(C)c1O2,80%
4,Cc1ccc(C)c(N2CCN(c3nc4ccccc4n4nnnc34)CC2)c1,92%
5,Cc1ccc2oc(C(=O)Nc3sc4c(c3C(=O)NCc3ccco3)CCC4)cc(=O)c2c1,82%
6,COc1ccc(N(CC(=O)N2CCc3ccccc3C2)S(=O)(=O)c2ccccc2)cc1,58%
7,O=C(NC1CCCC1)c1ccc2c(c1)OCO2,69%
8,CC(=O)N1CCc2c(sc3nc(SCC(N)=O)n(-c4ccc(F)c(Cl)c4)c(=O)c23)C1,75%
9,COc1ccc(N2CCN(S(=O)(=O)c3csc(C(N)=O)c3)CC2)cc1,90%
10,COc1ccc2[nH]c(=O)c(CN(Cc3ccco3)C(=S)NC3CCCCC3)cc2c1,77%
11,Cn1c(SCC(=O)N2CCOCC2)ncc(C(=O)Nc2ccc(F)cc2)c1=O,87%
12,COc1ccc(CNS(=O)(=O)c2ccc(-c3cc(C(F)(F)F)on3)s2)cc1OC,118%
13,Cc1ccc(NC(=O)CSc2ccc(-c3ccccn3)nn2)cc1F,49%
14,COc1ccccc1-n1c(SCC(=O)Nc2ccc(C)cc2)nc(O)cc1=O,61%
15,O=C(NCCS(=O)(=O)N1CCN(c2ccc(F)cc2)CC1)C(c1ccccc1)c1ccccc1,113%
16,COc1ccc(CN(Cc2ccco2)C(=O)COc2ccccc2Cl)cc1,51%
17,CC1=C(C)CC(C(=O)Nc2ccc(NC(=O)NC3CCCCC3)cc2)C(C(=O)O)C1 (configuration not stated),81%
18,O=c1c2cccnc2n(Cc2cccc(F)c2)c(=O)n1Cc1ccccc1Cl,91%
19,CCn1nc(C)c2c(-c3ccccc3)cc(=O)n(C(C)C(=O)NCCc3ccc(Cl)cc3)c21 (configuration not stated),87%
20,COc1ccc(N(C)C(=O)c2cc3c(s2)-c2ccccc2OC3)cc1,-2% (active)
21,Cc1ccc(-c2nnc(SCc3cccc(C#N)c3)o2)cc1,62%
22,Cc1cc(C)cc(-n2c(SCC(=O)N3CCC(C)CC3)nc3c([nH]c4ccccc43)c2=O)c1,17% (active)
23,COc1cc(OC)cc(-n2nnc(-c3nc(-c4ccccc4Cl)no3)c2N)c1,86%
24,O=C(NCc1cccc(Br)c1)C1CCN(C(=O)c2sccc2-n2cccc2)CC1,66%
25,CCN(C(=O)c1cc2c(=O)oc3ccc(C)cc3c2s1)c1cc(OC)ccc1OC,78%

row,SMILES,survival
1,Cc1cc(C)c2c(=O)c3c(oc2c1)C(=O)N(Cc1ccc(F)cc1)C3c1cccc(O)c1 (configuration not stated),52% (active)
2,COC(=O)c1c(NC(=O)CCCOc2cccc(C)c2)sc2c1CCC2,15% (active)
3,C/C(=N\NC(N)N)C1CCCCCCCCCCC1,0% (active)
4,CCc1c(C)[nH][n+]2cnn(Cc3ccc(Cl)cc3)c2c1=O,89%
5,CCOc1ccc(Nc2nc3ccccc3n3c(CC)nnc23)cc1,36% (active)
6,O=C(c1ccc(F)cc1F)N1CCC(c2nc(-c3ccc(S(=O)(=O)N4CCCC4)cc3)no2)CC1,97%
7,CCOc1ccc(Nc2sc(C(=O)c3ccc(F)cc3)c(N)c2S(=O)(=O)c2ccc(C)cc2)cc1,52% (active)
8,O=C(O)CN1C(=O)/C(=c2\sc3nc4ccccc4n3c2=O)c2ccccc21,81%
9,Cc1ccc(NC(=O)C2CCCN(S(=O)(=O)c3cccc4cccnc34)C2)c(C)c1 (configuration not stated),78%
10,CCC(Oc1ccccc1F)C(=O)Nc1cc(-c2ccccc2)no1 (configuration not stated),35% (active)
11,CCOC(=O)C1CCN(c2nc3c(S(=O)(=O)c4ccc(Br)cc4)nnn3c3ccsc23)CC1,76%
12,CCc1ccc(CNC(=O)CCn2c(=O)c3cccn3c3ccc(F)cc32)cc1,91%
13,O=C(NC1CCCCC1)c1ccc2c(c1)sc1nc(-c3ccccc3)cn12,69%
14,COc1ccc(NC(=O)CSc2nc(-c3ccc(OC)cc3)[nH]c2-c2ccc(OC)cc2)cc1,71%
15,Cc1ccc(C(=O)N(Cc2sccc2C)C2CCS(=O)(=O)C2)cc1 (configuration not stated),76%
16,Cc1ccc(-c2nnn(CC(=O)N(CC(=O)NCC3CCCO3)C3CCN(Cc4ccccc4)CC3)n2)o1 (configuration not stated),83%
17,CCc1c(C)sc2c1CCN(C(=O)Nc1ccc(F)c(Cl)c1)C2c1ccc(F)cc1 (configuration not stated),46% (active)
18,Cn1cc(S(=O)(=O)c2ccccc2)c(=O)c2cc(F)c(N3CCCC3)cc21,123%
19,Cc1cccc(NC(=O)c2c(C)cc(C)nc2SCC(=O)Nc2c(C)cc(C)cc2C)c1,52%
20,CCOC(=O)c1cccc(NC(=O)CSc2nc3cc4ccccc4cc3[nH]2)c1,36% (active)
21,COc1cc(NC(=O)CSc2ccc(-c3sc(C)nc3C)nn2)cc(OC)c1,6% (active)
22,CCOc1ccc(-c2nnc(SCC(=O)Nc3cccc(C#N)c3)o2)cc1,48% (active)

# — PubChem BioAssay AID463173 (ICCB-Longwood Screening Facility, Harvard Medical School, 2010)
